Assay outcomes from PubChem.
Mito fusion yeast – inhibitors of mitochondrial division or activators of mitochondrial fusion | Potency, µM (series often up to 46.1 µM), for the others: at the highest dose growth rescue (activation), hits mostly activators | S. cerevisiae fusion-defective mutant growth rescue, CellTiterGlo 48 h | 0.23% of 320,000 active; further: % of control where 0% means no effect; nearly all actives have a fitted effect of over 45% in size
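Read-out: ATP-based luminescence (CellTiterGlo, 10 min ambient) reporting growth of fusion-defective ts yeast after 48 hours at 37C on glycerol/ethanol YPEG medium in the presence of compound.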
TrxR1 inh – inhibitors of rat thioredoxin reductase 1 | O89049 | recombinant rTrxR1, NADPH fluorescence consumption, selenite substrate | Potency, µM (top dose mostly 114 µM), for the others: at the top dose activity change, negative = inhibition, actives largely listed as inhibitors | 1% of 390,000 active | AID 588453; further: on the % scale 0 is the no-effect control and ±100 the full control effect; nearly all actives have a fitted effect of over 65% in size
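Rat TrxR1 (90 nM in the dispensed reagent) was pre-reduced with 400 uM NADPH for 5 min at room temperature, then incubated with compound for 15 min. After 400 uM selenite was added, NADPH fluorescence (Ex 340/Em 450 nm) was followed for 8 min.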
TrxR1 substrate – substrates of rat thioredoxin reductase 1; O89049; Potency, µM (series often up to 114 µM), inactives show at the highest dose activity change, negative = substrate turnover; purified TrxR1 substrate turnover, NADPH consumption readout; 0.01% of 390,000 active; further: on the % scale 0 is the no-effect control and ±100 the full control effect; nearly all actives have a fitted effect of over 50% in size
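Rat TrxR1, dispensed at 90 nM, was prereduced with 400 uM NADPH (final) for 5 min at ~22 deg C, then incubated with compound 15 min before 400 uM selenite. A first-read NADPH fluorescence drop versus no-compound background flagged substrates.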
IDH1 R132H inh – inhibitors of human mutant IDH1 R132H; O75874; IDH1-R132H enzyme, NADPH consumption, diaphorase/resazurin fluorescence; 0.093% of 390,000 active; Potency, µM (doses to about 76.6 µM), without a hit: at the top dose activity change, negative = inhibition, usual class: inhibitors; further: on the % scale 0 is the no-effect control and ±100 the full control effect; nearly all actives have a fitted effect of over 65% in size
Target sequence (O75874 whole entry R132H, stated change not applied): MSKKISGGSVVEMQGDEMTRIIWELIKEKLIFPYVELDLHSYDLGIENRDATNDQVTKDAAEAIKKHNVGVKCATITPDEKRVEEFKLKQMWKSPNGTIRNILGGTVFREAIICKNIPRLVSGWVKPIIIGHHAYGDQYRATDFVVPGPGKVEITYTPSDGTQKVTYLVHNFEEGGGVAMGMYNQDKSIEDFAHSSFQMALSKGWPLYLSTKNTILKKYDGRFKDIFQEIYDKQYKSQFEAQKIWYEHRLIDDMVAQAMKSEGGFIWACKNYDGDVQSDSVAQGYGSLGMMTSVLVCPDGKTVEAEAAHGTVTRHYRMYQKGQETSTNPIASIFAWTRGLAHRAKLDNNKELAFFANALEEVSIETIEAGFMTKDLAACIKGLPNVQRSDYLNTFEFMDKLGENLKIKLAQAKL
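IDH1-R132H (0.5 ug/mL dispensed) in pH 7.5 Tris buffer was preincubated 30 min with compound, then given a substrate mix of 0.016 mM NADPH and 2 mM alpha-KG for 80 min at room temperature; remaining NADPH was read by diaphorase/resazurin fluorescence.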
A549 tox – counter-screen for Nrf2 inhibitors: cytotoxicity in A549 cells. A549 ARE-Fluc cells, CellTiter-Fluor viability, 18-24 h. Potency, µM (doses to about 46 µM), without a hit: at the highest dose activity change, negative = cytotoxicity, actives largely listed as inhibitors. 0.16% of 390,000 active; further: on the % scale 0 is the no-effect control and ±100 the full control effect
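A549 ARE-Fluc cells in 5% FBS OPTI-MEM, 5000 cells/well, rested 2 h then exposed to compounds in concentration-response for 18-24 h at 37 °C. Viability by CellTiter-Fluor fluorescence (Ex 405/Em 525) after 30 min; luciferase luminescence (BugLite, 15 min, RT) read afterwards.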
Nrf2 block – Nrf2 pathway inhibition; A549 ARE-Fluc reporter, luciferase luminescence, 18-24 h; Potency, µM (highest dose often 46 µM), for the others: top-dose activity change, negative = inhibition, actives largely listed as inhibitors; 2.1% of 360,000 active; further: on the % scale 0 is the no-effect control and ±100 the full control effect; nearly all actives have a fitted effect of over 60% in size
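In this cell-based qHTS, ARE-driven firefly luciferase in A549 cells reports Nrf2 activity; the luminescent signal after BugLite lysis is the measured value, with a prior CellTiter-Fluor read for cell health.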
The depositor's hits bear a star; i = inactive; ? = inconclusive; nt = no result shown; [ ] = dose if it differs, or a comment. A selection: hits, their analogues and other compounds. The true share with any hit is near 3.1%. The call rests on the fitted dose curve; in most records, active means well fitted curve in the direction sought with a large enough effect; inconclusive means small, poorly fitted or top-dose-only effect, or another doubt; inactive means no such curve, though single readings can be large; an effect the other way counts as inactive or inconclusive. Potency means the concentration at half of the fitted maximal effect.

SMILES	Mito fusion yeast	TrxR1 inh	TrxR1 substrate	IDH1 R132H inh	A549 tox	Nrf2 block
COC(=O)Cn1c(=NC(=O)CCS(=O)(=O)c2ccccc2)sc2c(OC)ccc(OC)c21	-0.7%	28.2µM*	-1.6%	-2.9%	-0.7%	-16.2%
O=c1cc(CO)oc(C(Nc2ccccn2)c2cccc(F)c2)c1O (stereo unspecified)	1.3%	20µM*	-1.7%	-4.5%	-4.1%	?
CCCCn1c(SCc2nc(N)nc(Nc3ccccc3C)n2)nc2ccccc2c1=O	21.0%	11.3%[57.1 µM]	2.1%	0.8%	-29.8%	20.6µM*
O=C(c1ccc(F)cc1F)C1CCN(c2ccc([N+](=O)[O-])cn2)CC1	-0.4%	8.9%	-4.8%	-8.6%	-16.8%	23.1µM*
CC(=O)Nc1ccc(NC(=O)c2nc(S(=O)(=O)Cc3ccc(F)cc3)ncc2Cl)cc1	nt	1.26µM*	-1.7%	6.2%	?	?
O=C(c1ccc(N2CCCCC2)c([N+](=O)[O-])c1)N(Cc1ccccc1)c1ccccn1	3.2%	10.2%[57.1 µM]	1.9%[57.1 µM]	4.6%	-8.3%	16.4µM*
COc1ccc(C2=Nn3c(nnc3-c3cc(OC)cc(OC)c3)SC2)cc1	nt	nt	nt	nt	-0.7%	?
O=C(COC(=O)c1cc(S(=O)(=O)N2CCOCC2)ccc1F)Nc1cc([N+](=O)[O-])ccc1F	nt	6.5%	0.4%	1.2%	-2.4%	7.6%
Cc1cc(=O)oc2c(CN3CCCCC3)c(O)ccc12	nt	-107.5%	i	3.9%	7.4%	-0.7%
COc1ccc(C2CC(=O)N(CC(=O)Nc3ccc(C(C)=O)cc3)c3ccccc3S2)cc1OC (stereo unspecified)	nt	0.5%	-4.0%	2.4%	-11.2%	?
CC(=O)c1ccc(OC(=O)COc2ccccc2Cl)cc1	-0.3%	17.8µM*	1.9%	9.9%	10.9%	5.5%
Cc1nc(N2CCN(Cc3ccc4c(c3)OCO4)CC2)nc2c1C(=O)CC(c1ccco1)C2 (stereo unspecified)	?	11.6%	-3.6%	-4.6%	-12.3%	11.6µM*
Cc1cc(C)c2nc(N3CCCN(C(=O)c4ccco4)CC3)c(C#N)cc2c1	7.9%	10µM*	23.4%	0.5%	-1.3%	-9.0%
CCN1c2ccccc2NC2N=C(OC)C(c3ccccc3)C21 (stereo unspecified)	3.9%	20µM*	2.8%	13.5%	20.6µM*	?
CCC(C)(C)NC(=O)C1CCC(CNS(=O)(=O)c2ccc3c(c2)CC(C)N3C(C)=O)CC1 (stereo unspecified)	nt	24.8%	8.2%	-8.4%	-1.9%	?
Cn1cnc(S(=O)(=O)N2CCCC(C(=O)NCc3ccccc3Cl)C2)c1 (stereo unspecified)	nt	1.5%[57.1 µM]	-5.6%[57.1 µM]	16.1%	8.1%	nt
O=C(O)c1ccccc1SC1CC(=O)N(c2ccccc2)C1=O (stereo unspecified)	-8.4%	?	-13.9%	6.4%	0.7%	3.5%
Cc1cccc(C(=O)OCC(=O)NCc2cccs2)c1	-6.3%	4.7%[57.1 µM]	0.3%[57.1 µM]	-10.3%	0.4%	4.8%
COc1ccc(C2C(CC(=O)O)=C(O)C(=O)N2c2ccccc2)cc1 (stereo unspecified)	-1.0%	31.6µM*	2.6%	1.2%	0.0%	?
COC(=O)Cc1c(C)c2ccc3c(c2oc1=O)CN(Cc1ccccc1OC)CO3	nt	39.8µM*	i	13.1%	?	32.6%
COc1ccc(OC)c(S(=O)(=O)NCC(c2ccc(N(C)C)cc2)N2CCOCC2)c1 (stereo unspecified)	nt	-10.0%[57.1 µM]	-1.2%[57.1 µM]	-6.0%	5.6%	nt
Cc1ccc(C)c(-n2nnnc2SCC(=O)NCCC2=CCCCC2)c1	18.2%	-23.1%	-14.9%	1.3%	nt	18.4µM*
CN(C)c1cc2c3ccccc3ccc2c2ccccc12	nt	37.0%	130.8%	nt	nt	nt
CN1CCN(C2=C(Cl)C(=O)N(c3ccc(Cl)c(Cl)c3)C2=O)CC1	-9.3%	15.8µM*	4.2%[57.1 µM]	-3.5%	-4.3%	10.0%
O=C(NCc1ccco1)C(c1ccccc1)N(C(=O)Cc1cccs1)c1ccccc1 (stereo unspecified)	-1.1%	-2.2%[57.1 µM]	-1.0%	-16.0%	-1.7%	12.8%
